A selection: hits, their analogues and other compounds. The true share with any hit is near 2.5%.
D2 PAM-1: positive allosteric modulators of human D2 dopamine receptor; actives 0.23% (n = 360,000); potentiation, % (concentration not given with the values); AID 624464; DiscoveRx D2 beta-arrestin cells, luminescence, 90 min; 100% = 57 uM dopamine signal; P14416; in the data active = potentiation above about 50%; inconclusive = mostly about 30% to 49%
Target sequence (P14416 whole entry, looked up): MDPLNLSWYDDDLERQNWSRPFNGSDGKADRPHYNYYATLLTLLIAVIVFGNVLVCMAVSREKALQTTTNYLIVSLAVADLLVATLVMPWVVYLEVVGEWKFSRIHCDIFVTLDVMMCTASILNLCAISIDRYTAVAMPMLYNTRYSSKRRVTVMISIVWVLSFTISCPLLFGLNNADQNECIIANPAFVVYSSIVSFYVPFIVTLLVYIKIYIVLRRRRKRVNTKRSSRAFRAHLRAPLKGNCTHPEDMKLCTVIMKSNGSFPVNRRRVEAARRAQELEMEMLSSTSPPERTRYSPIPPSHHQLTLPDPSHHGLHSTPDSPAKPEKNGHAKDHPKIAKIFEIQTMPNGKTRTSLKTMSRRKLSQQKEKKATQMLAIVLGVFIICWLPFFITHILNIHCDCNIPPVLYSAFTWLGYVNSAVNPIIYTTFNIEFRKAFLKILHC
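D2 cells co-treated with compound plus 50 nM dopamine (EC20) for 90 min at 37 deg C to detect potentiation. Beta-arrestin recruitment was read as enzyme-fragment luminescence after 1 h at ambient temperature. Full response was set by 57 uM dopamine.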
D2 PAM-2: positive allosteric modulators of human D2 dopamine receptor. HEK293 T-REx D2, calcium flux, EC20 dopamine potentiation. potentiation, % at 10 µM. actives 0.34% (n = 340,000);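 active = potentiation over 3 SD above the plate norm, cut at about 30% in these data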; also: 0% is about no effect
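Tetracycline-induced Hek293 Trex D2 cells, force-coupled to calcium, loaded with no-wash calcium dye. Compound added with 180 s kinetic read for agonism, then EC20 dopamine and a further 180 s read for potentiation.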
D2 ag-1: activates the human D2 dopamine receptor. actives 0.084% (n = 360,000). activation, % (no concentration beside the values). AID 624465. P14416. DiscoveRx PathHunter D2 beta-arrestin, luminescence, 90 min; 100% = 57 uM dopamine signal; in the data active = activation above about 40%; inconclusive = between about 15% and that limit
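Agonist mode: compounds alone added to overnight-plated D2 PathHunter cells for 90 min at 37 C, with 57 uM final dopamine (EC100) defining full response. Beta-arrestin recruitment detected by chemiluminescent reagent, read after 1 h at ambient temperature.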
Anesthetic bind: candidate novel general anesthetic via apoferritin binding; P02791; apoferritin/1-aminoanthracene competitive binding, fluorescence; Potency, µM (series often up to 77.5 µM), for the others: at the highest dose activity change, negative = displacement, hits mostly inhibitors; actives 0.074% (n = 350,000); AID 485281; also: potency is read from the fitted curve at half-maximal effect; % is scaled to controls: 0 for no effect and ±100 for the full control effect; nearly all actives have a fitted effect of over 20% in size
Target sequence (P02791 2-175 limits assumed): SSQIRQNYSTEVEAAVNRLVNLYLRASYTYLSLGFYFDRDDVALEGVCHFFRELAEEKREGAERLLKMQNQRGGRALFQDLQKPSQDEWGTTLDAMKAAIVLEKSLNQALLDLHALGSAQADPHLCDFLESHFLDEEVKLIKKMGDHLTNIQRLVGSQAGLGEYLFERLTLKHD
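Read-out: endpoint 1-AMA fluorescence, excitation 380 nm and emission 535 nm, after compounds sit 10 min at room temperature with 10 uM horse-spleen apoferritin in 50% saturated 1-AMA/PBS. Values come from four-parameter Hill fits.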
D2 ag-2: D2 dopamine receptor (human) agonism; HEK293 T-REx D2 cells, calcium flux agonist mode; activation, % at 2 µM; actives 0.53% (n = 340,000); P14416; AID 485358;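 active = activation over 3 SD above normal in the single-dose calcium agonist read, cut at about 30% in these data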; also: 0% is about no effect
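Calcium-flux readout, 1 cycle/sec over 180 s following compound pin transfer, in inducible HEK293 Trex D2 cells (force-coupled); dopamine controls included. Positive calcium responses during this window marked compounds as potential agonists.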
D2 antag: antagonizes the human D2 dopamine receptor; P14416; HEK293 TREx D2 cells, calcium flux, dopamine EC80; inhibition, % at 10 µM; actives 2% (n = 340,000); AID 485344; in the data active = inhibition above about 30%; inactive = below that, where a call was filed; also: 0% is about no effect
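Compounds are added to dye-loaded, induced HEK293 T-REx cells coupled to calcium release via D2; after a 3 min kinetic read an EC80 dopamine stimulus is given and fluorescence is recorded for 3 more min.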
D3 ag: activates human D3 dopamine receptor beta-arrestin recruitment; shares compounds with D2 ag-2; DiscoveRx D3 beta-arrestin cells, luminescence, 90 min; Potency, µM (doses to about 76.9 µM), for inactives: top-dose activation, most hits filed as activators; actives 4% (n = 2,300); AID 720506;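 also: potency is read from the fitted curve at half-maximal effect; 100% = dopamine control response; nearly all actives have a fitted effect of over 70% in size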
D2 ag-3: D2 receptor agonism, beta-arrestin counterscreen; shares compounds with D2 ag-2; DiscoveRx PathHunter D2 beta-arrestin, luminescence, 90 min; response scale: percent relative to full dopamine signal; Potency, µM (titrated, usually from 76.9 µM), for inactives: at the top dose activation, actives largely listed as activators; actives 5.9% (n = 2,300); also: potency is read from the fitted curve at half-maximal effect; % of control where 0% means no effect; nearly all actives have a fitted effect of over 70% in size
Numbers without * were called inactive; ? = inconclusive; / = no result given; ! = not active in a repeat. Unless noted, calls follow the shape of the dose curve; as a rule, active = well fitted curve in the direction sought with a large enough effect; inconclusive = small, poorly fitted or top-dose-only effect, or another doubt; inactive = no such curve, though single readings can be large; an effect the other way counts as inactive or inconclusive.

SMILES	D2 PAM-1	D2 PAM-2	D2 ag-1	Anesthetic bind	D2 ag-2	D2 antag	D3 ag	D2 ag-3
COc1ccc(-n2c(CN3CCN(c4ccccc4OC)CC3)nc3ccc([N+](=O)[O-])cc3c2=O)c(OC)c1	-10.4	-19.3	2.2	-12.2%	0.2	-7.5	/	/
c1ccc2sc(SCSc3nc4ccccc4s3)nc2c1	0.2	-25.5	-3.7	-3.6%	31.7*	12.4	-6.9%	?
CCOC(=O)N1CCN(CC(=O)Nc2ccc(Oc3ccccc3)cc2)CC1	22.4	-24.3	44.1*	?	56.3*	43.3*	?	?
CN(Cc1ccccc1)C(=O)c1[nH]cnc1C(=O)NCCCCCNC(=O)OC(C)(C)C	-18.5	7.2	-1.8	/	-0.6	-8.3	-5.3%	3.7%
CC1(C)C(C=C(Cl)Cl)C1C(=O)N1CCN(Cc2ccccc2)CC1 (stereo unspecified)	?	-22.7	?	-19.2%	70.1*	78.0*	?	17.8µM*
O=C1OC(N2CCN(C(=O)c3ccco3)CC2)c2ccccc21 (stereo unspecified)	-12.1	/	5.9	9.3%	/	/	24.4%	13.9%
CCCC12CN3CC(C)(CN(C1)C31C(=O)Nc3ccc(C)cc31)C2=O (stereo unspecified)	9.3	-6.1	0.1	2.7%	-2.0	-14.6	/	/
O=C(NC1CCS(=O)(=O)C1)/C(=C/c1ccco1)NC(=O)c1ccccc1 (stereo unspecified)	-3.8	5.9	1.1	-8.3%	0.2	15.9	/	/
CCN1CCN(c2nc(Nc3cccc(OC)c3)nc(N)c2[N+](=O)[O-])CC1	-53.2	/	-5.9	-8.8%	/	/	/	/
O=C(NC1CCSC1=O)c1ccccc1 (stereo unspecified)	-4.5	1.5	-2.5	-7.1%	-0.1	-13.9	/	/
CCOc1nc(NCCC2=CCCCC2)nc(N2CCOCC2)n1	-0.3	6.4	-3.3	3.1%	0.0	-15.3	/	/
COc1ccccc1C(=O)NCCC(=O)N(C)CC(=O)Nc1c(Cl)cccc1Cl	-9.5	4.9	0.8	/	1.7	-7.9	/	/
Cn1c2ccccc2c2cnn(CC(=O)NCCCN3CCN(c4ccccc4F)CC3)c(=O)c21	-7.2	-23.5	3.3	-5.7%	69.0*!	63.3*	12.8%	26.0%
COc1ccc(C(=O)Nc2cc3c(cc2C#N)OCO3)cc1S(=O)(=O)N1CCN(C)CC1	-3.0	-7.4	-4.5	-7.7%	1.3	4.3	/	/
CCN1CC2=C(OC(N)=C(C#N)C2c2cccs2)/C(=C\c2cccs2)C1 (stereo unspecified)	-21.5	-23.3	0.4	?	41.1*	27.4	-10.9%	-1.9%
COc1cccc(CNc2ncnc3ccc(-c4c(C)noc4C)cc23)c1	/	-1.4	/	-14.7%	0.2	9.0	12.4%	17.7%
O=c1cc(COc2ncnc3ccccc23)nc2sccn12	-11.0	11.8	-5.1	-5.4%	-0.1	-3.0	/	/
COc1cccc(-n2c(SCC(=O)c3ccccc3)nc3c([nH]c4ccccc43)c2=O)c1	/	-7.0	/	?	-1.7	/	/	/
Cc1cccc(NC(=O)COc2ccccc2C(=O)NC(C)c2ccccc2)c1 (stereo unspecified)	-19.0	-17.3	7.0	-12.9%	48.8*	-5.2	?	9.2%
CC1(C)Cc2c(C#N)c(NCCO)nc(-c3ccco3)c2CO1	-1.6	6.9	0.6	8.0%	0.3	5.9	/	/
Cc1cc(Cl)c(S(=O)(=O)N2CCSCC2)cc1OCC(N)=O	-19.1	-10.2	-0.3	-8.4%	0.8	18.2	/	/
Cc1cccc(C)c1NC(=O)CS(=O)CC(=O)NC1CCCc2ccccc21 (stereo unspecified)	-3.2	16.3	0.4	-3.8%	0.3	1.3	/	/
CCOc1ccc(-c2nnc3sc(COc4ccccc4)nn23)cc1	-2.9	1.2	-4.3	16.2%	0.8	7.2	/	/
Cn1c(=O)cc(OCC(=O)NCCCN2CCN(c3ccccc3F)CC2)c2ccccc21	?	-19.0	45.1*	-15.9%	86.2*	78.2*	-5.7%	?
Cc1cccc(NC(=O)Cn2nnc(-c3nc(-c4ccncc4)no3)c2N)c1	/	7.2	/	-6.1%	1.5	/	/	/
SMILES	D2 PAM-1	D2 PAM-2	D2 ag-1	Anesthetic bind	D2 ag-2	D2 antag	D3 ag	D2 ag-3
CCOc1ccc(NC(=O)CCN2CCN(c3ccccc3)CC2)cc1	-7.6	-29.2	?	3.5%	97.9*	83.2*	?	?
c1ccc2c3c([nH]c2c1)CCNC3	-8.8	-26.1	0.7	5.5%	20.3	12.8	23.7%	9.8%
N=c1c2c(-c3ccccc3)c(-c3ccccc3)n(Cc3ccco3)c2ncn1Cc1ccccc1	2.8	0.9	-3.1	-16.1%	2.7	14.4	/	/
CCn1nc(C(=O)Nc2ccccc2N2CCCC2)c2ccccc2c1=O	3.0	9.9	3.7	/	-0.2	-5.9	/	/
Cc1nc(-c2nc(-c3c(C(=O)NNC(=O)Nc4cccc(Cl)c4)noc3C)cs2)cs1	0.8	-17.8	4.3	-8.5%	40.0*	49.3*	-4.6%	8.6%
CCOC(=O)c1c(C)[nH]c(C)c1C(=O)Cn1nnc(-c2ccccc2C)n1	4.5	-7.5	0.5	-6.7%	28.1	28.5	-0.8%	14.9%
COc1ccc(S(=O)(=O)N(C)C)cc1NC(=O)c1ccc2c(c1)OCCO2	-3.5	-7.4	-2.5	/	-0.7	-10.0	/	/
Cc1cccc(NC(=O)CSc2nc3ccccc3c3nc(CCn4cncc4C)nn23)c1	/	0.1	/	?	-0.2	/	/	/
Cc1cc(C)nc(/N=C(\N)Nc2ccc(SC(F)F)cc2)n1	-16.7	-11.9	0.9	-10.3%	49.0*	5.6	-11.7%	8.7%
CCOc1cccc(CNCCNC(=O)c2nonc2N)c1	-15.8	-6.9	-2.0	-2.2%	0.2	-9.2	/	/
O=C(N/N=C/c1cccc(O)c1)N/N=C/c1cccc(O)c1	2.9	-3.9	1.8	-4.4%	1.8	23.8	/	/
CC1CCN(CCCCOc2ccc(C(=O)c3ccccc3)cc2)CC1	-15.3	-19.8	-3.1	-20.1%	/	/	/	/
CN(C)c1ccc(NC(=O)C(=O)NCCOc2ccccc2)cc1	20.2	-11.1	5.1	-5.1%	33.9*	16.1	?	21.9%

Screening data as filed in PubChem BioAssay.
